Experimental data as given in PubChem BioAssay AID602365 (National Center for Advancing Translational Sciences (NCATS), 2012).
Records with an inconclusive call do not appear. A number with no mark means an inactive call. Calls of active or inactive are those of the source. The call rests on the fitted dose curve; in most records, active means well fitted inhibition curve with a large enough effect; inconclusive means small, poorly fitted or top-dose-only effect; inactive means flat fitted curve, though single readings scatter.

Target: Luciferin 4-monooxygenase (Photinus pyralis) (UniProt P08659)
Test: FLuc inhibitory activity for the follow-up compounds in a biochemical assay with 1mM D-luciferin
Conditions: purified FLuc, luminescence; series mostly up to 57.5 µM; activity change, negative = inhibition: at the top concentration
Source text: NCGC Assay Overview: Firefly (Photinus pyralis) luciferase is one of the most commonly used transcriptional reporters. It is considered one of the more dynamically responsive reporters - that is, responsive to changes in reporter transcription - as it requires no post-translational modifications and is enzymatically active directly after protein synthesis (Wood, 1998). With no endogenous expression in mammalian cells and without the requirement of external excitation, it offers very little background signal, thus generally providing excellent signal to background for most assays. Previous profiling work to determine the prevalence of compounds that affect FLuc enzymatic activity (PubChem AID 411) identified that ~3% of the MLSMR library (then at ~72K) inhibited FLuc. […] Of the compounds identified in this profile that inhibited FLuc, 151 compounds were selected for further analysis, in an effort to better understand their mode of inhibiting FLuc. The assay described here was to determine the activity of the compounds in a FLuc assay that contained a KM concentration of ATP and a high concentration (1mM) of D-luciferin.
NCGC Assay Protocol Summary: Reagents: 50mM Tris acetate, pH 7.5; 10mM Mg acetate; 1mM D-luciferin (Sigma #L9504); 10uM ATP; 0.01% Tween-20; 0.05% BSA; 10nM P. pyralis luciferase (Sigma #L9506) Control compounds used were two known firefly luciferase inhibitors (3-(5-(3-chlorophenyl)-1,2,4-oxadiazol-3-yl)benzoic acid and 5-(2-fluorophenyl)-3-phenyl-1,2,4-oxadiazole), and DMSO. Three microliters containing firefly luciferase substrates in buffer (final concentrations: 50mM Tris acetate, pH 7.5, 10mM Mg acetate, 0.01% Tween-20, 0.05% BSA, 1mM D-luciferin, 10uM ATP) are dispensed into each well of a Greiner white, solid-bottom 1536-well format plate using a flying reagent dispenser (FRD). These assay plates were then treated with 23nL of compound or DMSO using a Kalypsys pin tool, which allows for delivery of a 12-point intraplate titration of each compound to the assay plate (quantitative HTS), with a final compound concentrations ranging from approximately ~60uM to 0.3nM. One microliter of firefly luciferase in […] Tris-acetate buffer was then delivered by FRD to each well for a final enzyme concentration of 10nM. Luciferase activity was then measured using a ViewLux CCD imager (PerkinElmer), with an average exposure time of 2-30 seconds (2X binning, medium/high gain).

Sequence of Luciferin 4-monooxygenase (Photinus pyralis) (P08659 whole entry, looked up): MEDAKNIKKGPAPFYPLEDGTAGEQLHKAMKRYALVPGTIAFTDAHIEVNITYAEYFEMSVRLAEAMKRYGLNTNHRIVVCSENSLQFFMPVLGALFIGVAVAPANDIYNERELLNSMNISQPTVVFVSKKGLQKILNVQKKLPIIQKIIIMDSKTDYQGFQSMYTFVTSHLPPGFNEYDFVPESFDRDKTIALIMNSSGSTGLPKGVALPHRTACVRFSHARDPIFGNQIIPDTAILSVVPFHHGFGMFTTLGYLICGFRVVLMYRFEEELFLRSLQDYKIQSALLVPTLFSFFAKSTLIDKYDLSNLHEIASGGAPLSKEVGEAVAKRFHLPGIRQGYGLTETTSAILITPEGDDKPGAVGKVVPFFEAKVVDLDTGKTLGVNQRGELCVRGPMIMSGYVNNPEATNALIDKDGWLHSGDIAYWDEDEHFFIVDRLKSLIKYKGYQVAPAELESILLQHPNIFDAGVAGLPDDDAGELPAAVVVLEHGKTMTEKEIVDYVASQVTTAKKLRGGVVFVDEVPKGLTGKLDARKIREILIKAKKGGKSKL

| Structure (SMILES) | Potency | activity change, negative = inhibition |
| --- | --- | --- |
| Cc1ccc(C(=O)Nc2cccc(C(=O)O)c2)cc1 | 4.11 µM (active) |  |
| COc1ccc(C(=O)Nc2ccccc2C(=O)Nc2ccc(C(=O)O)cc2)cc1 | 8.19 µM (active) |  |
| O=C(Nc1ccccc1C(=O)O)c1cccc(NC(=O)c2ccc(Br)o2)c1 | 20.6 µM (active) |  |
| CC(C)c1ccc(-c2nc3ccccc3s2)cc1 | 0.183 µM (active) |  |
| Oc1ccc(-c2nc3ccccc3s2)c(O)c1 | 16.3 µM (active) |  |
| Cc1cccc(NS(=O)(=O)c2cccc(C(=O)Nc3cccc(C(=O)O)c3)c2)c1 |  | -10.3% |
| COc1ccc2nc(NC(=O)C3CCN(S(=O)(=O)c4cccnc4)CC3)sc2c1 |  | -3.84% |
| O=C(Nc1ccccc1-c1nc2ccccc2s1)c1ccc(Br)o1 |  | -0.997% |
| Nc1ccc(-c2nc3ccc(N)cc3s2)cc1 | 1.83 µM (active) |  |
| COc1cc(OC)cc(-c2nc3ccccc3s2)c1 | 18.3 µM (active) |  |
| CC(C)CC(=O)Nc1cccc(C(=O)Nc2ccccc2C(=O)O)c1 | 23.1 µM (active) |  |
| CC(=O)Oc1ccc(C(=O)Nc2ccccc2C(=O)Nc2cccc(C(=O)O)c2)cc1 | 16.3 µM (active) |  |
| COc1ccc2nc(NC(=O)c3ccc(S(=O)(=O)N4CCCC(C)C4)cc3)sc2c1 (stereo not given) |  | -1.24% |
| O=C(Nc1ccccc1C(=O)O)c1cc(S(=O)(=O)NCc2ccccc2)ccc1Cl |  | -4.2% |
| CC(C)(C)C(=O)Nc1ccc(-c2nc3ccccc3s2)cc1 | 0.0411 µM (active) |  |
| COc1ccc2nc(NC(=O)c3cnccn3)sc2c1 | 6.51 µM (active) |  |
| O=C(O)c1ccc(NC(=O)c2cccc(NC(=O)c3cccs3)c2)cc1 | 32.6 µM (active) |  |
| CCOc1c(Cl)cc(C(=O)Nc2ccccc2C(=O)O)cc1Cl | 16.3 µM (active) |  |
| O=C(Nc1ccccc1C(=O)O)c1cccc(S(=O)(=O)Nc2ccc(Br)cc2)c1 |  | -16.9% |
| CCOc1ccc(C(=O)Nc2ccccc2C(=O)O)cc1 | 3.66 µM (active) |  |

| Structure (SMILES) | Potency | activity change, negative = inhibition |
| --- | --- | --- |
| COc1ccc(C(=O)Nc2ccccc2-c2nc3ccccc3s2)c(OC)c1 |  | -4.07% |
| O=C(Nc1ccccc1C(=O)O)c1cc(S(=O)(=O)Nc2ccccc2)ccc1Cl |  | -12.9% |
| Nc1ccc(C(=O)Nc2ccccc2C(=O)O)cc1 | 20.6 µM (active) |  |
| COc1cc(OC)cc(C(=O)Nc2ccc(-c3nc4ccccc4s3)c(C)c2)c1 |  | -10.4% |
| CCCC(=O)Nc1nc2ccc(OCC)cc2s1 | 29.1 µM (active) |  |
| CCOc1ccc2nc(NC(=O)c3ccccc3)sc2c1 | 1.46 µM (active) |  |
| COc1ccc2nc(NC(=O)c3ccc(NS(=O)(=O)c4cccs4)cc3)sc2c1 | 18.3 µM (active) |  |
| C/C(=N\NC(=O)c1ccccc1NC(=O)c1ccc(Cl)cc1)c1ccncc1 | 0.0517 µM (active) |  |
| Cc1ccc2nc(-c3ccc(NC(=O)CN4CCN(C(=O)c5ccco5)CC4)cc3)sc2c1 | 14.6 µM (active) |  |
| Cc1ccc(C(=O)Nc2ccc(C(=O)O)cc2)cc1S(=O)(=O)NCc1ccccc1 |  | -15.4% |
| Cc1c(NC(=O)C(C)(C)C)cccc1-c1nc2ccccc2s1 | 10.3 µM (active) |  |
| O=C(O)c1cccc(NC(=O)c2cccc(S(=O)(=O)Nc3cccc(F)c3)c2)c1 |  | -4.54% |
| Cc1ccc(NS(=O)(=O)c2ccc(Cl)c(C(=O)Nc3cccc(C(=O)O)c3)c2)cc1 |  | -7.82% |
| O=C(Nc1ccc(Cl)cc1-c1nc2ccccc2s1)c1ccco1 |  | -9.53% |
| CC(C)C(=O)Nc1cccc(C(=O)Nc2ccccc2C(=O)O)c1 | 18.3 µM (active) |  |
| COc1ccc(-c2nc3ccccc3s2)cc1O | 0.651 µM (active) |  |
| O=C(Nc1ccccc1C(=O)Nc1ccccc1C(=O)O)c1ccccc1 | 20.6 µM (active) |  |
| CCCOc1cccc(C(=O)Nc2ccc(-c3nc4ccccc4s3)c(Cl)c2)c1 |  | -4.48% |
| Cc1ccc(C(=O)Nc2cccc(C(=O)O)c2)cc1S(=O)(=O)N1CCCCC1 | 4.11 µM (active) |  |
| CCOc1ccc2nc(NC(=O)c3ccoc3C)sc2c1 | 2.91 µM (active) |  |
